PubChem BioAssay AID1159580 (chemical genetic matrix, 2015)
Among all 5,500 compounds or so, about 2,000 (36%) were called active. Roughly 18% stayed inconclusive and do not appear here. No stated cut-off is given here; in the data, active means normalized growth mostly below about 0.91 (no sharp cut-off); inconclusive means no clear call, values can overlap the other calls; inactive means mostly above about 0.92. The list shows a part of the results.

Assay: chemical genetic growth profiling, strain panel (AID 1159580);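 further: tested at 20 µM; growth read once vehicle control cultures reached saturation at 30 °C; 1 = growth at the plate median or of vehicle wells; lower values mean less growth of the strain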
Conditions: S. cerevisiae deletion strains, growth OD

Measured: normalized growth

CCN(CC)CCOCCOC(=O)C1(c2ccccc2)CCCC1
inactive: locus YAL013W, strain DEP1, hits give low values 0.986 | locus YAL021C, strain ccr4, hits give low values 0.986 | locus YAL026C, strain drs2, hits give low values 0.995 | locus YAL030W, strain snc1, hits give low values 0.992 | locus YAL040C, strain CLN3, hits give low values 0.988 | locus YBL061C, strain skt5, hits give low values 0.996 | locus YBR009C, strain hhf1, hits give low values 0.997 | locus YBR023C, strain chs3, hits give low values 0.987 | locus YBR171W, strain sec66, hits give low values 0.987 | locus YBR231C, strain swc5, hits give low values 0.982 | locus YBR279W, strain paf1, hits give low values 0.995 | locus YCL011C, strain gbp2, hits give low values 0.99 | locus YCL016C, strain dcc1, hits give low values 0.998 | locus YCL061C, strain MRC1 (second series), hits give low values 0.994 | locus YCL061C, strain MRC1, hits give low values 0.989 | locus YCL069W, strain vba3, hits give low values 0.994 | locus YCR088W, strain abp1, hits give low values 0.981 | locus YDL005C, strain med2, hits give low values 0.988 | locus YDL040C, strain nat1, hits give low values 0.998 | locus YDR001C, strain nth1, hits give low values 0.999 | locus YDR069C, strain doa4, hits give low values 0.984 | locus YDR137W, strain rgp1, hits give low values 0.981 | locus YDR150W, strain NUM1, hits give low values 0.995 | locus YDR159W, strain sac3, hits give low values 0.99 | locus YDR195W, strain ref2 0.966 | locus YDR297W, strain sur2, hits give low values 0.989 | locus YDR334W, strain swr1, hits give low values 0.995 | locus YDR335W, strain msn5, hits give low values 0.996 | locus YDR392W, strain spt3, hits give low values 1.01 | locus YEL003W, strain gim4, hits give low values 0.999 | locus YEL037C, strain rad23, hits give low values 0.999 | locus YEL061C, strain CIN8 (second series), hits give low values 0.999 | locus YER002W, strain NOP16, hits give low values 1 | locus YER015W, strain faa2, hits give low values 0.992 | locus YER016W, strain bim1, hits give low values 0.995 | locus YER111C, strain swi4, hits give low values 0.985 | locus YER155C, strain BEM2 (second series), hits give low values 0.992 | locus YFR010W, strain ubp6, hits give low values 1 | locus YGL167C, strain pmr1, hits give low values 0.991 | locus YGL173C, strain kem1, hits give low values 0.999 | locus YGL227W, strain vid30, hits give low values 0.981 | locus YGL240W, strain doc1, hits give low values 0.998 | locus YGL253W, strain hxk2, hits give low values 0.989 | locus YGR078C, strain PAC10, hits give low values 0.972 | locus YGR229C, strain SMI1, hits give low values 0.979 | locus YHR013C, strain ard1, hits give low values 0.969 | locus YHR027C, strain rpn1, hits give low values 0.996 | locus YHR030C, strain SLT2, hits give low values 0.967 | locus YHR079C, strain IRE1, hits give low values 0.975 | locus YHR142W, strain chs7, hits give low values 0.99 | locus YJL092W, strain hpr5, hits give low values 0.997 | locus YJL095W, strain BCK1 (second series), hits give low values 0.992 | locus YJL095W, strain BCK1, hits give low values 0.966 | locus YJL115W, strain asf1, hits give low values 0.996 | locus YJL129C, strain trk1, hits give low values 0.994 | locus YJL154C, strain vps35, hits give low values 0.998 | locus YJL164C, strain tpk1, hits give low values 0.977 | locus YJL166W, strain qcr8, hits give low values 0.997 | locus YJL187C, strain SWE1, hits give low values 0.996 | locus YJR066W, strain TOR1, hits give low values 0.917 | locus YJR075W, strain HOC1, hits give low values 0.99 | locus YKL160W, strain elf1, hits give low values 1 | locus YKR026C, strain gcn3, hits give low values 0.98 | locus YKR091W, strain srl3, hits give low values 0.992 | locus YLL001W, strain dnm1, hits give low values 0.994 | locus YLL026W, hits give low values 0.99 | locus YLL041C, strain sdh2, hits give low values 1 | locus YLR027C, strain aat2, hits give low values 0.993 | locus YLR113W, strain HOG1, hits give low values 0.931 | locus YLR221C, strain rsa3, hits give low values 0.987 | locus YLR258W, strain gsy2, hits give low values 0.979 | locus YLR262C, strain YPT6 (second series), hits give low values 0.947 | locus YLR320W, strain mms22, hits give low values 0.99 | locus YLR342W, strain FKS1, hits give low values 0.987 | locus YLR357W, strain rsc2, hits give low values 0.975 | locus YLR370C, strain arc18, hits give low values 0.998 | locus YLR384C, strain iki3, hits give low values 0.992 | locus YML120C, strain ndi1, hits give low values 0.989 | locus YMR058W, strain fet3, hits give low values 0.999 | locus YMR125W, strain sto1, hits give low values 0.987 | locus YMR129W, hits give low values 0.997 | locus YMR205C, strain PFK2, hits give low values 0.986 | locus YMR231W, strain pep5, hits give low values 0.996 | locus YMR307W, strain GAS1, hits give low values 0.986 | locus YNL071W, strain lat1, hits give low values 1.02 | locus YNL175C, strain NOP13, hits give low values 1.02 | locus YNL183C, strain NPR1, hits give low values 0.915 | locus YNL197C, strain WHI3, hits give low values 0.994 | locus YNL209W, strain ssb2, hits give low values 0.998 | locus YNL224C, strain SQS1, hits give low values 1 | locus YNL248C, strain rpa49, hits give low values 1.01 | locus YNL322C, strain KRE1 (second series), hits give low values 0.99 | locus YNL322C, strain KRE1, hits give low values 1.01 | locus YNR049C, strain mso1, hits give low values 0.989 | locus YOR001W, strain rrp6, hits give low values 0.994 | locus YOR070C, strain gyp1, hits give low values 0.999 | locus YOR080W, strain dia2, hits give low values 0.989 | locus YOR083W, strain WHI5 (second series), hits give low values 0.996 | locus YOR083W, strain WHI5, hits give low values 1 | locus YOR106W, strain vam3, hits give low values 1.02 | locus YOR231W, strain MKK1, hits give low values 0.983 | locus YOR265W, strain rbl2, hits give low values 0.988 | locus YOR270C, strain vph1, hits give low values 0.999 | locus YOR290C, strain snf2, hits give low values 0.992 | locus YPL051W, strain arl3, hits give low values 0.989 | locus YPL055C, strain LGE1, hits give low values 0.996 | locus YPL078C, strain atp4, hits give low values 0.994 | locus YPL106C, strain sse1, hits give low values 0.995 | locus YPL240C, strain hsp82, hits give low values 0.995 | locus YPL241C, strain CIN2, hits give low values 0.995 | locus YPL256C, strain CLN2, hits give low values 0.959
